A selection: hits, their analogues and other compounds. The true share with any hit is near 11%.
HPGD block = qHTS Assay for Inhibitors of HPGD (15-Hydroxyprostaglandin Dehydrogenase). 15-hydroxyprostaglandin dehydrogenase [NAD(+)] (Homo sapiens), P15428. purified HPGD, NADH fluorescence kinetic, PGE2 substrate. Potency, µM, usual class: inhibitors. hit rate 4.3% among 150,000
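20 nM HPGD preincubated 15 min at room temperature with compound in 50 mM Tris-HCl pH 8, 0.01% Tween 20. Started with 1 mM NAD+ and 30 uM prostaglandin E2; NADH fluorescence (360/450 nm) read 5 times over 30-s intervals, last minus first.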
ALDH1A1 block = qHTS Assay for Inhibitors of Aldehyde Dehydrogenase 1 (ALDH1A1); Purified ALDH1A1, NADH fluorescence, propionaldehyde substrate; Potency, µM (top dose mostly 75.3 µM), usual class: inhibitors; hit rate 7.3% among 220,000; AID 1030, 2008
Target sequence (P00352 whole entry, looked up): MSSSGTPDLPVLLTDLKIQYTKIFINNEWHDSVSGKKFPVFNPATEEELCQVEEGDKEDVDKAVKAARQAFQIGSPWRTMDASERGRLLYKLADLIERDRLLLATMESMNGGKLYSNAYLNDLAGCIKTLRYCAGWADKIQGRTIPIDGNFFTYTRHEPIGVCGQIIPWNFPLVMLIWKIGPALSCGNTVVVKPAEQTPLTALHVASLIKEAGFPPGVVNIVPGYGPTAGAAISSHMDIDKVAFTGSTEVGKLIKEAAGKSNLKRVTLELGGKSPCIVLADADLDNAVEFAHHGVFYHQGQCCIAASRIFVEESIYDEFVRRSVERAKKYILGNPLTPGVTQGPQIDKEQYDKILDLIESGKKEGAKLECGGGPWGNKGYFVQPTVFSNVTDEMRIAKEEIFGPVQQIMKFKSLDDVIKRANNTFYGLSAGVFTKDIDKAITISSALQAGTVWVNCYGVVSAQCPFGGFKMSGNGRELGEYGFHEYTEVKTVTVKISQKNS
PNC assembly inh = High Content Assay for Compounds that inhibit the Assembly of the Perinucleolar Compartment | PC3M PTB-GFP, PNC prevalence imaging, 16 h; stronger effect = lower value | activity change (PNC), negative = inhibition, % at 10 µM | hit rate 3.1% among 140,000;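 active = readout at or below -70, meaning at least 70% loss of cells showing the perinucleolar compartment, a nuclear body marking cancer cells; inconclusive = readout between -30 and a set limit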
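Read-out is percentage of cells bearing a perinucleolar compartment, from automated 20x imaging of fixed, Hoechst-stained PC3M PTB-GFP cells. Cells were seeded 4 h, then exposed 16 h to compound (23 nl of library stock) in duplicate plates.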
Hits are given with their value; [ ] = another dose, or the depositor's remark. Unless noted, calls follow the shape of the dose curve; as a rule, active = well fitted inhibition curve with a large enough effect (not every such curve was filed as active); inconclusive = small, poorly fitted or top-dose-only effect, or another doubt; inactive = no such curve, though single readings can be large or run the other way.

How did CCNc1nc(SCCOc2ccc(Br)cc2)nc(N(C)C)n1 do in these assays?
ALDH1A1 block: inactive

How did Cn1ncc(Br)c1C(=O)NC1C2CC3CC(C2)CC1C3 (stereo unspecified) do in these assays?
HPGD block: inactive; ALDH1A1 block: inactive; PNC assembly inh: inactive

What do the screens show for `O=S(=O)(Cc1ccccc1)c1nnnn1C1CCCCC1`?
HPGD block: inactive; ALDH1A1 block: inactive

How did Oc1c(Br)cc(C2N=C(c3ccccc3Cl)NO2)cc1Br (stereo unspecified) do in these assays?
HPGD block: inactive; ALDH1A1 block: inconclusive; PNC assembly inh: inactive

How did CC(Oc1ccc(Cl)cc1Cl)C(=O)Nc1ccc(N2CCN(C)CC2)cc1 (stereo unspecified) do in these assays?
HPGD block: inactive; ALDH1A1 block: inactive; PNC assembly inh: inactive

Results for O=C(CN1C(=O)c2ccccc2S1(=O)=O)NC(Nc1ccccc1F)C(Cl)(Cl)Cl (stereo unspecified) ?
ALDH1A1 block: inactive

What do the screens show for `O=C(Cn1nc(-c2cccc([N+](=O)[O-])c2)c2ccccc2c1=O)Nc1cccnc1`?
HPGD block: inactive; ALDH1A1 block: inactive; PNC assembly inh: inactive

Results for Cn1c(C(=O)OCC(=O)NCc2ccco2)cc2sccc21 ?
HPGD block: inconclusive; ALDH1A1 block: inconclusive; PNC assembly inh: inactive

Results for CCc1ccc(N2CC(C(=O)OCC(=O)NC3CCS(=O)(=O)C3)CC2=O)cc1 (stereo unspecified) ?
HPGD block: inactive; ALDH1A1 block: inactive; PNC assembly inh: -100

What do the screens show for `COc1ccccc1NC(=O)CN1C(=O)C2(OCCCO2)c2ccccc21`?
HPGD block: inactive; ALDH1A1 block: 22.4µM; PNC assembly inh: inactive

How did CCOC(=O)c1ccc(NC(=O)C(=O)NCC2CCCO2)cc1 (stereo unspecified) do in these assays?
HPGD block: inactive; ALDH1A1 block: inactive; PNC assembly inh: inconclusive

How did O=[N+]([O-])c1ccc(N(c2ccccc2)c2ccccc2)cc1 do in these assays?
HPGD block: inactive; ALDH1A1 block: inconclusive; PNC assembly inh: inactive

How did COc1ccccc1CN(Cc1cc2cc(C)ccc2[nH]c1=O)Cc1nnnn1Cc1ccco1 do in these assays?
HPGD block: inconclusive; ALDH1A1 block: inconclusive; PNC assembly inh: inactive

What do the screens show for `Clc1cccc(OCc2nc(-c3ccncc3)no2)c1`?
ALDH1A1 block: inactive

How did Fc1ccccc1/C=C1\CCCC2=C1NC(=S)NC2c1ccccc1F (stereo unspecified) do in these assays?
ALDH1A1 block: 0.79µM

How did CCOc1ccccc1CN1CCN(S(=O)(=O)CC)CC1 do in these assays?
HPGD block: inactive; ALDH1A1 block: inactive; PNC assembly inh: inconclusive

What do the screens show for `CC1CC(=O)c2cnc(NCC3CCCO3)nc2C1` (stereo unspecified)?
HPGD block: inactive; ALDH1A1 block: inconclusive; PNC assembly inh: inactive

How did Cc1ccc(NC(C(N)=O)c2c(C)[nH]c(=O)[nH]c2=O)cc1 (stereo unspecified) do in these assays?
HPGD block: inactive; ALDH1A1 block: inactive; PNC assembly inh: inactive

How did COc1ccccc1-c1nnc2sc(COc3ccc(Cl)cc3Cl)nn12 do in these assays?
HPGD block: 1.3µM; ALDH1A1 block: inactive; PNC assembly inh: inactive

How did O=c1[nH]c(C(F)(F)F)nc2c1nnn2Cc1ccccc1F do in these assays?
HPGD block: 18µM; ALDH1A1 block: inactive; PNC assembly inh: inactive

How did CC(=O)OCC1OC(C#Cc2ccccc2)C=CC1OC(C)=O (stereo unspecified) do in these assays?
ALDH1A1 block: inactive[13.5 µM]

Results for CC(=O)c1cccc(NC(=O)c2cccc(S(=O)(=O)N(C)C)c2)c1 ?
HPGD block: inactive; ALDH1A1 block: inactive; PNC assembly inh: inactive

Results for COc1ccc(NC(=O)CSc2nnc(CNC(=O)c3ccco3)n2-c2ccccc2OC)cc1 ?
HPGD block: inactive; ALDH1A1 block: inconclusive; PNC assembly inh: inactive

What do the screens show for `CCOc1ccc(NC(=O)CSc2nnc(C3CC3)n2C)cc1`?
ALDH1A1 block: inactive

How did COc1ccc(NC(=O)c2ccc(=O)[nH]c2)cc1S(=O)(=O)N1CCCCC1 do in these assays?
HPGD block: inactive; ALDH1A1 block: inactive; PNC assembly inh: inactive

How did O=C(CSc1nc2c(cnn2-c2ccc(F)cc2)c(=O)[nH]1)N1CCCc2ccccc21 do in these assays?
ALDH1A1 block: inactive; PNC assembly inh: inactive

How did CCOC(=O)c1ccc(N=Nc2c(C)c(C#N)c(O)[nH]c2=O)cc1 do in these assays?
ALDH1A1 block: inactive

What do the screens show for `O=C1C=C(Nc2ccc(O)cc2)CC(c2ccco2)C1` (stereo unspecified)?
HPGD block: 22.4µM; ALDH1A1 block: inconclusive; PNC assembly inh: inactive

Results for N#Cc1c(/N=C\c2ccc(O)c([N+](=O)[O-])c2)sc2c1CCCC2 ?
ALDH1A1 block: 2.51µM

What do the screens show for `Oc1ccc(Nc2nc(-c3ccc(Cl)cc3)cs2)cc1`?
HPGD block: inactive; ALDH1A1 block: inactive

Results for COc1ccccc1C(OC(=O)c1cccs1)C(=O)NCc1ccco1 (stereo unspecified) ?
HPGD block: inactive; ALDH1A1 block: 25µM; PNC assembly inh: inconclusive

Results for CCOC(=O)c1sc2nc(N3CCOCC3)c3c(c2c1N)CCC3 ?
HPGD block: inconclusive; ALDH1A1 block: inconclusive; PNC assembly inh: -95.8

What do the screens show for `COc1cccc2cc(-c3nnc(SCC(=O)NCc4ccccc4)n3C)oc12`?
HPGD block: inactive; ALDH1A1 block: inactive; PNC assembly inh: inactive

What do the screens show for `CCOc1cc(NC(=O)CC(C)C)c(OCC)cc1NC(=O)CCn1nnc2ccccc21`?
HPGD block: inactive; ALDH1A1 block: inactive; PNC assembly inh: inconclusive

What do the screens show for `CCOc1cc(NS(=O)(=O)c2ccc(NC(C)=O)cc2)c(OCC)cc1NC(=O)c1cccs1`?
HPGD block: inactive; ALDH1A1 block: inactive; PNC assembly inh: inconclusive

How did COc1ccccc1NS(=O)(=O)c1cc(NC(=O)c2cccs2)ccc1N1CCCC1 do in these assays?
HPGD block: 8.91µM; ALDH1A1 block: 12.6µM; PNC assembly inh: inactive

Results for CC(C)CC(=O)NC(=S)Nc1ccc(NC(=O)c2cccs2)cc1 ?
HPGD block: 7.94µM; ALDH1A1 block: inconclusive; PNC assembly inh: inactive

What do the screens show for `CN(C)c1ccc(N=Cc2nc(-c3ccccc3)oc2OC(=O)c2cccc(Cl)c2)cc1`?
HPGD block: inconclusive; ALDH1A1 block: 13µM; PNC assembly inh: inactive

What do the screens show for `CCOc1nc(Nc2ccc(OC)cc2)nc(OCC)n1`?
HPGD block: inactive; ALDH1A1 block: inactive; PNC assembly inh: inconclusive

What do the screens show for `CC(C)(C)n1nnnc1C(c1ccc(Cl)cc1)N1CCCc2ccccc21` (stereo unspecified)?
HPGD block: inactive; ALDH1A1 block: inactive; PNC assembly inh: -88

How did C[C@@H]1[C@H](C)CC[C@@]2(C(=O)O[C@H]3O[C@@H](CO[C@H]4O[C@@H](CO)[C@@H](O[C@H]5O[C@@H](C)[C@@H](O)[C@@H](O)[C@@H]5O)[C@@H](O)[C@@H]4O)[C@@H](O)[C@@H](O)[C@@H]3O)CC[C@]3(C)C(=CC[C@H]4[C@@]5(C)C[C@@H](O)[C@@H](O)[C@](C)(CO)[C@@H]5CC[C@@]43C)[C@@H]12 do in these assays?
HPGD block: inactive; ALDH1A1 block: inactive

How did O=C(OCCCN=C1NS(=O)(=O)c2ccccc21)c1ccccc1F do in these assays?
HPGD block: inactive; ALDH1A1 block: inactive; PNC assembly inh: inactive

How did CC(C)C(=O)Nc1cc(=O)[nH]c2ncnn12 do in these assays?
HPGD block: inactive; ALDH1A1 block: inactive; PNC assembly inh: inactive

Results for Cc1ccc(NC(=O)CCCc2ccccc2)nc1 ?
ALDH1A1 block: inactive

How did COc1cccc(C2c3c(oc4ccc(Cl)cc4c3=O)C(=O)N2c2cc(C)on2)c1OC (stereo unspecified) do in these assays?
HPGD block: inactive; ALDH1A1 block: inactive; PNC assembly inh: -136

What do the screens show for `CCC1(C)Cc2c(sc(NC(=O)CCC(=O)O)c2C#N)CO1` (stereo unspecified)?
HPGD block: inactive; ALDH1A1 block: inactive; PNC assembly inh: inconclusive

How did C[C@H](NCCc1ccc(O)cc1)[C@@H](O)c1ccc(O)cc1 do in these assays?
HPGD block: inactive; ALDH1A1 block: inactive

Results for CCCc1cc(=O)[nH]c(SCC(=O)NC(=O)c2ccccc2)n1 ?
ALDH1A1 block: inactive; PNC assembly inh: inconclusive

What do the screens show for `CSc1ccccc1NC(=O)c1ccccn1`?
ALDH1A1 block: inactive

Results for Cn1c(C(=O)NCC2CCCO2)cc2oc3ccccc3c21 (stereo unspecified) ?
HPGD block: 1.4µM; ALDH1A1 block: inactive; PNC assembly inh: inactive

Assay outcomes as filed in PubChem BioAssay.
